Assay results reported in PubChem BioAssay (NCATS).
Results filed as inconclusive are left out. Calls of active or inactive are those of the source. Unless noted, calls come from the whole dose curve; as a rule, active = well fitted curve in the direction sought with a large enough effect; inconclusive = small, poorly fitted or top-dose-only effect, or another doubt; inactive = no such curve, though single readings can be large; an effect the other way counts as inactive or inconclusive.

Tests used:
[1] = biological target: DNA repair nuclease/redox regulator APEX1 (Homo sapiens) (UniProt P27695); test: qHTS Validation Assay for Inhibitors of the Human Apurinic/apyrimidinic Endonuclease 1 (APE1) (AID 1705;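 note: TAMRA fluorescence gain over two minutes as APE1 cuts a quenched THF abasic duplex; % is set by controls: 0 for no effect and ±100 for the full control effect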)
Method in brief: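 Activity read as rising fluorescence (598 nm emission, 525 nm excitation) from incision of a TAMRA/BHQ-2 duplex carrying a THF abasic site (50 nM). Compound and enzyme sat 15 min at RT before substrate start; signal change between first and third 60-s reads.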

[2] = qHTS for differential inhibitors of proliferation of Plasmodium falciparum line GB4 (AID 1816); details: Potency: Plasmodium falciparum GB4 proliferation inhibition;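 note: parasite growth measured after 72 h incubation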; note: potency is the fitted concentration of half-maximal effect
[3] = biological target: ATP-dependent DNA helicase Q1 (Homo sapiens) (UniProt P46063); test: qHTS Validation Assay for Inhibitors of RecQ-Like Dna Helicase 1 (RECQ1) (AID 2353);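 note: plate controls were DMSO vehicle for no effect and enzyme-free control for full effect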
Method in brief: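 RECQ1T1 50 nM; forked duplex (20 bp + 30-nt ss tails) 200 nM, ATP 2 mM final; pH 8.0, 2 mM MgCl2, 2.5 ug/ml poly(dI-dC); 15 min compound preincubation; discontinuous kinetic read over 2 h at RT.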

[4] = Validation screen for small molecules that induce DNA re-replication in MCF 10A normal breast cells (AID 463097); note: nearly all actives have a fitted effect of over 60% in size; note: potency is the fitted concentration of half-maximal effect
Method in brief: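 Read-out is Hoechst total nuclear intensity by fluorescence scanning imager, flagging increased high-DNA-content nuclei. Compounds were incubated with MCF 10A cells for 48 hr (37 C, 5% CO2) before 40 min staining.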

[5] = Quantitative high throughput screen for delayed death inhibitors of the malarial parasite plastid, 96 hour incubation (AID 488745); note: nearly all actives have a fitted effect of over 70% in size; note: potency is the fitted concentration of half-maximal effect
Method in brief: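 Readout is firefly luciferase luminescence from an integrated reporter in P. falciparum; lower signal marks inhibited growth. Cultures at 2% hematocrit and 0.1% parasitemia were treated with compound across two generations (96 h, 37 C, 5% CO2).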

[6] = biological target: Thyrotropin receptor (Homo sapiens) (UniProt P16473); test: qHTS Assay for Antagonists of the Thyroid Stimulating Hormone Receptor (AID 488980); note: 0% is about no effect
Method in brief: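 Inhibition of cAMP raised by EC80 TSH (4 nM final) was read by HTRF, with lysate cAMP competing against cAMP-d2 for cryptate antibody after 30 min at room temperature. The cells were transfected HEK293 held in phosphodiesterase inhibitor RO 20-1724 at 70 uM.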

[7] = biological target: Thyrotropin-releasing hormone receptor (Homo sapiens) (UniProt P34981); test: qHTS for Small Molecule Agonists and Allosteric Enhancers of Human TRH Receptor: Validation Screen for Agonists (AID 493127;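 active = calcium activation more than 3 SD above the typical response in the agonist read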;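 note: intracellular calcium rise by fluo-8 fluorescence before TRH EC20 addition; 0% is about no effect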); details: TRH receptor agonist cell assay; at 2 µM; stronger effect = higher value
Method in brief: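 Compounds are added by online pintool to dye-loaded TRHR cells while fluorescence is recorded every second. A rise in calcium signal during the agonist read marks activation; a later 10 nM TRH addition (EC20) serves the separate enhancer mode.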

[8] = biological target: Galactokinase (Homo sapiens) (UniProt P51570); test: qHTS Validation Assay for Inhibitors of Human Galactokinase (GALK) (AID 493189); note: 0% is about no effect
Method in brief: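 Inhibition was measured as remaining ATP, detected by luciferase luminescence after a 1 h room-temperature reaction. Final conditions: 5 nM GALK, 100 uM galactose, 35 uM ATP, pH 8.0 HEPES buffer.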

[9] = Validation screen for small molecules that induce DNA re-replication in SW480 colon adenocarcinoma cells (AID 504364); note: 0% is about no effect
Method in brief: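 Image-based qHTS: compounds were incubated with SW480 cells for 48 hr, nuclei stained with Hoechst, and per-nucleus fluorescence intensity scanned to flag cells with excess DNA content.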

[10] = qHTS profiling for inhibitors of Plasmodium falciparum proliferation (AID 504749);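 note: 0% = DMSO vehicle and full inhibition = artemisinin control; nearly all actives have a fitted effect of over 60% in size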; details: P. falciparum in erythrocytes, SYBR Green DNA, 72 h, at 28.7 µM (top of the series)
Method in brief: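 Quantitative HTS: compounds pinned into medium, infected erythrocytes added (0.3% parasitemia, 2.5% hematocrit), 72 h culture at 37 C under 5% CO2. Saponin/Triton lysis with SYBR Green I, overnight RT, then fluorescence read.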

[11] = biological target: Endonuclease 4 (Escherichia coli (strain K12)) (UniProt P0A6C1); test: Counterscreen for APE1 Inhibitors: qHTS Validation Assay for Inhibitors of Endonuclease IV (AID 1708); note: % is set by controls: 0 for no effect and ±100 for the full control effect
Method in brief: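 Enzyme (2 nM) + compound, 15 min RT; add 50 nM TAMRA/BHQ-2 THF-site dsDNA; kinetic read ex525/em598, 3 reads/60 s; activity = read 3 − read 1. Buffer Tris pH 7.5, 50 mM NaCl, 2 mM MgCl2, DTT, Tween-20.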

Chain of Galactokinase (Homo sapiens) (P51570 whole entry, looked up): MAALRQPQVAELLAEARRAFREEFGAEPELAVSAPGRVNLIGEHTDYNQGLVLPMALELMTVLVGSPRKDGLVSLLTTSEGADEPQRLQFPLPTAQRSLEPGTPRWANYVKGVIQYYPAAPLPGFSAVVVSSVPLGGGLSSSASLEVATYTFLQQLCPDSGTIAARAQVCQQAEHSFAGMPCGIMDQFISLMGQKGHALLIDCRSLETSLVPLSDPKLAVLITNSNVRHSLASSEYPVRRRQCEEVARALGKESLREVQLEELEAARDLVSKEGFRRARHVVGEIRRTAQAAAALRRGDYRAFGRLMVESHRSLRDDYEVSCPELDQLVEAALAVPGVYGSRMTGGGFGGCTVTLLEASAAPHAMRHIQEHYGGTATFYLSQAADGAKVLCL
Chain of Thyrotropin-releasing hormone receptor (Homo sapiens) (P34981 whole entry, looked up): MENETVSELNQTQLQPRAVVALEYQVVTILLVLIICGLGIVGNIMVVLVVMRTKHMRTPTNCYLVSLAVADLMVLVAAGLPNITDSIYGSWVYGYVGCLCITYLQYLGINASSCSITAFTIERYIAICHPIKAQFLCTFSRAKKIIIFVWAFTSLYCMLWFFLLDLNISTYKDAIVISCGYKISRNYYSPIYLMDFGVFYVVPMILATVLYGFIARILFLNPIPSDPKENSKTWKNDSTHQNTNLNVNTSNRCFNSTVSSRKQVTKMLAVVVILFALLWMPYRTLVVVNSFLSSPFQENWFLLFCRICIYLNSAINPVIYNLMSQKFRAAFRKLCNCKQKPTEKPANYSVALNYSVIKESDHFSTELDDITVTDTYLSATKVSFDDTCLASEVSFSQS
Chain of ATP-dependent DNA helicase Q1 (Homo sapiens) (P46063 whole entry, looked up): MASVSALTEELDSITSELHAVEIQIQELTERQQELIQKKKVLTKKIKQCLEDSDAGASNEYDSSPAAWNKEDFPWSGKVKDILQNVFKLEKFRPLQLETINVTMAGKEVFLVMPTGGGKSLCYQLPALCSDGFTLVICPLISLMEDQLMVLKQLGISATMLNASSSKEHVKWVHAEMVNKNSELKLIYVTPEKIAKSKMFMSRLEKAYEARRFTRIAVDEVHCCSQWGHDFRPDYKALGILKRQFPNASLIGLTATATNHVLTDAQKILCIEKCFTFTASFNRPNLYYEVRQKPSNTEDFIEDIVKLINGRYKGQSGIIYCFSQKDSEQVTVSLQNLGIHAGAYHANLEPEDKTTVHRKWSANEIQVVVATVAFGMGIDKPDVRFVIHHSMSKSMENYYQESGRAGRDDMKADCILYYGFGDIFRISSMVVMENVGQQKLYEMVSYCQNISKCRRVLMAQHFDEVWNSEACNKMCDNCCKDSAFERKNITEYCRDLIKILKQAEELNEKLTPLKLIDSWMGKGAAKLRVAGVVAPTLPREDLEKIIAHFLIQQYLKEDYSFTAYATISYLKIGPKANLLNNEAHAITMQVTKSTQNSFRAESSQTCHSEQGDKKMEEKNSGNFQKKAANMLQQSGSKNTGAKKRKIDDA
Chain of Thyrotropin receptor (Homo sapiens) (P16473 whole entry, looked up): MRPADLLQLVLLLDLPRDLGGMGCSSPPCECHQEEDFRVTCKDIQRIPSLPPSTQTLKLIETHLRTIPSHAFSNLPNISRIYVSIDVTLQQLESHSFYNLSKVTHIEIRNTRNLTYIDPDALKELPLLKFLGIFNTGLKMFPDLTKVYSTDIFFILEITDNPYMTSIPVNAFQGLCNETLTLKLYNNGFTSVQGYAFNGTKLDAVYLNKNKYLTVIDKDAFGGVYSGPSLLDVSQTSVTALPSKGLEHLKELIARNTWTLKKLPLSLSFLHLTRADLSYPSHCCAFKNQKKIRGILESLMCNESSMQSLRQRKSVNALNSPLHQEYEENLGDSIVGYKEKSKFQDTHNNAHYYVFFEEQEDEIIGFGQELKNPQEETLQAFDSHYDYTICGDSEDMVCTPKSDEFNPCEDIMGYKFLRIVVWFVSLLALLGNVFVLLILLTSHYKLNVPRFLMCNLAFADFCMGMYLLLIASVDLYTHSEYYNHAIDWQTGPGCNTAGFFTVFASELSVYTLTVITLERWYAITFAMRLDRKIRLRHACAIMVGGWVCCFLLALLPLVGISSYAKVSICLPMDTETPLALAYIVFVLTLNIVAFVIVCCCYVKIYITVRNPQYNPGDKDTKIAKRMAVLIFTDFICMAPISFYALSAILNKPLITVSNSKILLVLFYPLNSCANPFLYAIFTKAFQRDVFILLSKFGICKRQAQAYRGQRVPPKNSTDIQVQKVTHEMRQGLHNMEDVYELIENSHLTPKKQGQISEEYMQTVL
Chain of DNA repair nuclease/redox regulator APEX1 (Homo sapiens) (P27695 whole entry, looked up): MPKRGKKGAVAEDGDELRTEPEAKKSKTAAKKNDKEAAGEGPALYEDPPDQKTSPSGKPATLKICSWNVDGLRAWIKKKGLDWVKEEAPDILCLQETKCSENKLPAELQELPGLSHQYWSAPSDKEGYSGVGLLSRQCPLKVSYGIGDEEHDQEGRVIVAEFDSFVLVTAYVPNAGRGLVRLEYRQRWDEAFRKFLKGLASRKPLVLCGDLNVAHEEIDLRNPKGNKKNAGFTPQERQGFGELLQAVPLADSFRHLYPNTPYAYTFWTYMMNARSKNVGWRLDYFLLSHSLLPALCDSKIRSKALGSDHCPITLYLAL

C[C@]12CC[C@H](OS(=O)(=O)O)CC1=CCC1C2CC[C@]2(C)C(=O)CC[C@@H]12 (some centres undefined)
inactive: Potency [1] | Potency [2] | outcome [3] | Potency [4] | Potency [5] | outcome [6] | activation [7] 0.688% | outcome [8] | outcome [9] | activity, negative = inhibition ([10]; parasite line A) -6.88% | activity, negative = inhibition ([10]; parasite line B) 5.59%

COc1ccc2c(c1O)-c1cccc3c1C(C2)N(C)CC3 (centres undefined)
inactive: Potency [1] | Potency [11] | outcome [3] | Potency [4] | Potency [5] | outcome [6] | activation [7] 1.19% | outcome [8] | outcome [9]
active: Potency [2] 8.91 µM

C/C=C(/C)C(=O)O[C@H]1C(C)=C2C([C@@H]1OC(=O)CCCCCCC)[C@@](C)(OC(C)=O)C[C@@H](OC(=O)CCC)[C@@]1(O)[C@H]2OC(=O)[C@@]1(C)O (some centres undefined)
inactive: Potency [11] | outcome [3] | outcome [6] | outcome [8] | outcome [9]
active: Potency [2] 3.16 µM | Potency [4] 6.31 µM | Potency [5] 4.15 µM | activation [7] 37.9%

CCCCN1C2CCC1CC(OC(c1ccc(F)cc1)c1ccc(F)cc1)C2 (centres undefined)
inactive: Potency [1] | Potency [11] | outcome [3] | outcome [6] | activation [7] 8.5% | outcome [8] | outcome [9]
active: Potency [2] 1.58 µM | Potency [4] 20 µM | Potency [5] 1.85 µM

O=C(O)C1C2CCC(O2)C1C(=O)O (centres undefined)
inactive: Potency [1] | Potency [11] | outcome [3] | Potency [5] | outcome [6] | activation [7] 1.38% | outcome [8] | outcome [9]

COc1ccc2c3c1O[C@H]1C(=O)CC[C@@]4(O)C(C2)N(CC2CC2)CCC314 (some centres undefined)
inactive: Potency [1] | Potency [11] | outcome [3] | Potency [4] | Potency [5] | outcome [6] | activation [7] 2.19% | outcome [8] | outcome [9]

Oc1cc2c(cc1O)[C@H]1c3ccccc3CNC1CC2 (some centres undefined)
active: Potency [2] 12.6 µM
inactive: Potency [1] | Potency [11] | outcome [3] | outcome [6] | activation [7] 0.812% | outcome [8]

C[C@H]1C2Cc3ccc(O)cc3[C@]1(C)CCN2CC1CC1
active: Potency [2] 11.2 µM
inactive: Potency [1] | Potency [11] | outcome [3] | Potency [4] | Potency [5] | outcome [6] | activation [7] 1.81% | outcome [8] | outcome [9]

CC(C)(O)C1C2OC(=O)C1[C@]1(O)C[C@H]3O[C@]34C(=O)O[C@H]2[C@]14C (some centres undefined) (tested in a mixture with another compound)
inactive: Potency [1] | Potency [2] | outcome [3] | Potency [4] | Potency [5] | outcome [6] | activation [7] 0.625% | outcome [8] | outcome [9] | activity, negative = inhibition ([10]; parasite line A) 14% | activity, negative = inhibition ([10]; parasite line B) -0.69%

Oc1ccc2c3c1O[C@H]1[C@@H](O)CC[C@@]4(O)C(C2)N(CC2CCC2)CCC314 (some centres undefined)
inactive: Potency [1] | Potency [11] | outcome [3] | Potency [4] | outcome [6] | activation [7] 1.31% | outcome [8] | outcome [9] | activity, negative = inhibition ([10]; parasite line A) 12% | activity, negative = inhibition ([10]; parasite line B) 0.575%

COC(=O)C(N)CCCN=C(N)N[N+](=O)[O-] (centres undefined)
inactive: Potency [1] | Potency [2] | outcome [3] | Potency [4] | Potency [5] | outcome [6] | activation [7] 1.06% | outcome [8] | outcome [9]

CCCN(CCC)[C@@H]1CCc2c(F)ccc(O)c2C1
active: Potency [2] 0.355 µM | Potency [5] 2.62 µM
inactive: Potency [1] | Potency [11] | outcome [3] | Potency [4] | outcome [6] | activation [7] -2.75% | outcome [8] | outcome [9]
